This passage reports Potency results from PubChem BioAssay (NCATS).

Inconclusive results are not listed. Calls of active or inactive are those of the source. The call rests on the fitted dose curve; in most records, active means well fitted curve in the direction sought with a large enough effect; inconclusive means small, poorly fitted or top-dose-only effect, or another doubt; inactive means no such curve, though single readings can be large; an effect the other way counts as inactive or inconclusive.

The nature of experiment [1]: qHTS for Inhibitors of Plasmodium falciparum (DD2) proliferation (AID 504314).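 Further: parasite DNA measured by SYBR Green fluorescence after red cell lysis.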 Summed up:
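P. falciparum Dd2 is grown in erythrocytes with test compound for 72 h at 37C under 5% CO2. Growth is scored by SYBR Green I fluorescence after detergent lysis, relative to artemisinin (0.29 uM) and DMSO controls.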

Experiment [2] can be described thus: qHTS for Inhibitors of Plasmodium falciparum (GB4) proliferation (AID 504315). Further: nearly all actives have a fitted effect of over 50% in size. Further: potency means the concentration at half of the fitted maximal effect. In a few lines:
(§1)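 Parasite growth measured as SYBR Green DNA fluorescence (ex 485, em 535 nm) after overnight lysis following 72 h culture at 37 °C, 0.3% parasitemia, 2.5% hematocrit. Values normalized against DMSO and 0.29 uM artemisinin controls, with plate-stack correction.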
For orientation: In qHTS, concentration-response curves come from the screen itself.

A short description of experiment [3]: qHTS for Inhibitors of Plasmodium falciparum (CP250) proliferation (AID 504320). In a few lines: as §1
Experiment [4] can be described thus: qHTS for Inhibitors of Plasmodium falciparum (7G8) proliferation (AID 504316). Further: nearly all actives have a fitted effect of over 65% in size. Further: potency means the concentration at half of the fitted maximal effect. In a few lines: as §1
The nature of experiment [5]: qHTS for Inhibitors of Plasmodium falciparum (HB3) proliferation (AID 504318). Further: nearly all actives have a fitted effect of over 60% in size. In a few lines:
as §1

The target in experiment [6] is Ubiquitin carboxyl-terminal hydrolase 1 (Homo sapiens) (UniProt O94782). Description: Inhibitors of USP1/UAF1: Pilot qHTS (AID 504865).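 Further: rhodamine fluorescence freed from ubiquitin-rhodamine substrate followed over time; top concentration of the series differs between compounds; nearly all actives have a fitted effect of over 35% in size.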 In a few lines: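 Deubiquitinase activity followed as kinetic rhodamine fluorescence release from 150 nM Ub-Rho. 1 nM USP1/UAF1 with compound, after 15 min room-temperature preincubation, in HEPES pH 7.8 buffer containing TCEP, EDTA, BSA and Tween-20.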
Ubiquitin carboxyl-terminal hydrolase 1 (Homo sapiens), sequence (O94782 whole entry, looked up): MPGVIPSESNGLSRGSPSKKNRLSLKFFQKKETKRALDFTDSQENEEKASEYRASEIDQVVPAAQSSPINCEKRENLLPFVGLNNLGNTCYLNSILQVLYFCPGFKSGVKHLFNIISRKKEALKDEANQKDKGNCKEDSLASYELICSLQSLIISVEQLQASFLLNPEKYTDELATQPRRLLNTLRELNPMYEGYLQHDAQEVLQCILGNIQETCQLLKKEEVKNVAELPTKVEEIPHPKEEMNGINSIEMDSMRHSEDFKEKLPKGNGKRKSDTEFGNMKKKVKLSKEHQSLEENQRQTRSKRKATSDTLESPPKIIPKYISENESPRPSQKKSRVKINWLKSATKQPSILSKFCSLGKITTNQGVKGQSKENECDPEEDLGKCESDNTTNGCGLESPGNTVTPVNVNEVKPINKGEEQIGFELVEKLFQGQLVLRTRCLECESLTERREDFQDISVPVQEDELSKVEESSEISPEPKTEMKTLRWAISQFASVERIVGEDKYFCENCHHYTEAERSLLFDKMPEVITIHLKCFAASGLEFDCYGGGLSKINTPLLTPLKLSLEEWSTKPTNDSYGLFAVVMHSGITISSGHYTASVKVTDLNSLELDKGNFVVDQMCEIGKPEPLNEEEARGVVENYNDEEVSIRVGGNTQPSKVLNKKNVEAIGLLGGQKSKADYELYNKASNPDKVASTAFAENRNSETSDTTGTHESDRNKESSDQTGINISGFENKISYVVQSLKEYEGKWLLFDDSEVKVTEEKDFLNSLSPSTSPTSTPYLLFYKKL

In experiment [7] the target is DNA dC->dU-editing enzyme APOBEC-3G (Homo sapiens) (UniProt Q9HC16). Description: qHTS for inhibitors of Vif-A3G interactions: Validation (AID 588379). In a few lines: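 Yellow fluorescence (Ex 488, Em 500-530) of Vif-coexpressing HeLa A3G-eYFP cells, scanned by Acumen cytometer, reports blocked A3G degradation. Cells plated at 700/well overnight at 37 deg C before compound addition, then a further overnight compound incubation at 37 deg C.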
DNA dC->dU-editing enzyme APOBEC-3G (Homo sapiens), sequence (Q9HC16 whole entry, looked up): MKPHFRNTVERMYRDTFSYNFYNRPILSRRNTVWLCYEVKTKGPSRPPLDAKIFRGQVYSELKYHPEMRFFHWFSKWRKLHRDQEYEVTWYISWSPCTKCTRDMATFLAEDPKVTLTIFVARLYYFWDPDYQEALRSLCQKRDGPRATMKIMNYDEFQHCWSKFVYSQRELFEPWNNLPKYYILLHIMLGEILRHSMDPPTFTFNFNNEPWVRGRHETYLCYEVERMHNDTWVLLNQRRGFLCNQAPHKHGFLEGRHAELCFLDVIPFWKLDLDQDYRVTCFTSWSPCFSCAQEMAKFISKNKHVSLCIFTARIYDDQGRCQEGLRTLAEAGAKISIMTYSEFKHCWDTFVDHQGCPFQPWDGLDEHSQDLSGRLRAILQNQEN

For `COc1ccc2c(c1)O[C@@H](c1ccc3c(c1)OCO3)[C@H](OC(=O)Nc1ccc(C)c(Br)c1)C2=O`, the Potency entry in experiment [1], in experiment [2] and in experiment [3] was “inactive” throughout.
In the case of `CC[C@@H](c1ccccc1)n1c(=O)n2n(c1=O)[C@H]1[C@H](O)[C@@H]3O[C@H]3C(=NOCc3ccccc3)[C@H]1CC2`, the Potency result in experiment [1], in experiment [4], in experiment [5] and in experiment [3] was “inactive” in each case.
For the compound `O=C1C=C(c2ccccc2)CCC1`, the Potency result in experiment [1], in experiment [2], in experiment [4] and in experiment [3] was “inactive” each time.
As for `COC(=O)C[C@H]1c2ccccc2[C@@H]2C(=C[C@@H](C)[C@H]3C(=O)N(O)C(=O)[C@H]32)N1C(=O)OC`, the Potency entry in experiment [1], in experiment [2], in experiment [4], in experiment [5] and in experiment [3] was “inactive” in each case.
For the compound `O=C(NN=C1C[C@@H](O)[C@H](O)[C@H]2[C@@H]3C(=O)N(c4cccc(Oc5ccccc5)c4)C(=O)[C@@H]3CC[C@H]12)OCc1ccccc1`, the Potency entry in experiment [1], in experiment [2], in experiment [4], in experiment [5] and in experiment [3] was “inactive” throughout.
Regarding `COC(=O)C1=C(C)N(Cc2ccccc2)C(=NCCc2ccc(O)cc2)NC1c1ccc(Br)cc1` (configuration not stated), the Potency result in experiment [4] and in experiment [5] was “inactive” in each case.
Consider `COC(=O)C1=C(C(=O)OC)[C@@H]2N(Cc3ccccc3)c3ccccc3[C@@]23C[C@@H](C(=O)OC)N(C(=O)c2cc(C)oc2C)C3=N1`, for which the Potency entry in experiment [2], in experiment [5] and in experiment [3] was “inactive” throughout.
In the case of `O=C1N(Cc2ccc(F)cc2)c2ccccc2[C@@]12O[C@H](COc1ccccc1)CC1CCCC12` (some centres not stated), the Potency result in experiment [5] and in experiment [3] was “inactive” in each case.
With `CCOC(=O)CN1C(=O)[C@]2(O[C@H](C)CC3=CCCC32)c2c(Br)cccc21` (some centres not stated), the Potency result in experiment [2], in experiment [4] and in experiment [3] was “inactive” in each case.
`CC(Nc1oc(-c2ccccc2)nc1-c1cccc2ccccc12)c1ccccc1` (configuration not stated): the Potency entry in experiment [5] and in experiment [3] was “inactive” each time.
`CC1=CC[C@@H](COc2ccccc2)O[C@@]2(C1)C(=O)N(Cc1ccc(Br)cc1)c1ccccc12`: in experiment [3], the Potency result is “inactive”.
In the case of `CCC(=O)N1C2=C(c3ccccc3[C@@H]1CC(=O)Nc1ccc3ccccc3c1)[C@H]1C(=O)N(c3ccccc3)C(=O)[C@@H]1[C@H](C)C2`, the Potency in experiment [4] is 1.51 µM (active). The Potency result in experiment [3] is “inactive”.
In the case of `COC(=O)[C@@]1(C=C2c3ccc(F)cc3[C@@H](OC)[C@@H]2C)[C@@H]2OCCC[C@@H]21`, the Potency result in experiment [2], in experiment [4] and in experiment [5] was “inactive” throughout.
As for `CCCCc1nc2c(c3c1C[C@H](C)OC3)CN(S(=O)(=O)c1ccc(C)cc1)CC2`, the Potency result in experiment [2], in experiment [4], in experiment [5] and in experiment [3] was “inactive” in each case.
With `CCOC(=O)C1=CN(CCC=C(C)C)C(=O)N(C(C)=O)C1c1ccccc1` (configuration not stated), the Potency result in experiment [1], in experiment [4] and in experiment [3] was “inactive” each time.
In the case of `COC(=O)C1=C(C)N(Cc2ccccc2)C(=NCC2CC2)NC1c1ccccc1` (configuration not stated), the Potency in experiment [2] was 1.69 µM (active).
Regarding `C=C(C(C)=O)C(O)c1ccco1` (configuration not stated), the Potency result in experiment [1] and in experiment [3] was “inactive” in each case.
As for `COC(=O)C1=C(C)N(Cc2ccccc2)C(=NCCc2ccccn2)NC1c1cccc(F)c1` (configuration not stated), the Potency entry in experiment [3] is “inactive”.
Take `CCN1C(=S)NC(c2cccs2)C(C(=O)OC)=C1C` (configuration not stated): the Potency entry in experiment [5] and in experiment [3] was “inactive” each time.
In the case of `COC1=C[C@H](C(=O)NCc2ccccn2)[C@H](C)[C@@H](c2ccccc2)CC1=O`, the Potency entry in experiment [2], in experiment [4] and in experiment [3] was “inactive” each time.
Consider `N#Cc1ccc2c(c1)C[C@]1(c3ccsc3)OC3=C(C(=O)OC4(CCCCC4)C3)[C@H]2O1`, for which the Potency result in experiment [2], in experiment [4], in experiment [5] and in experiment [3] was “inactive” each time.
Regarding `CC(CCN1CCc2nc(-c3ccccc3)c(-c3ccccc3)cc2C1)=NOC[C@@H](O)[C@H]1O[C@@H]2OC(C)(C)O[C@H]2[C@@H]1O`, the Potency result in experiment [1] and in experiment [3] was “inactive” each time. The Potency in experiment [4] is 1.9 µM (active).
As for `COc1ccc(O[C@H]2C=C[C@@H](c3ccccc3)O[C@H]2CON=C2c3cc(OC)ccc3O[C@H](c3cccc(OC)c3)[C@H]2O)cc1`, the Potency entry in experiment [2] and in experiment [3] was “inactive” each time. The Potency in experiment [4] is 1.69 µM (active).
With `C#CCCCON=C1C[C@@H](O)[C@H](O)[C@H]2[C@@H]3C(=O)N(Cc4ccc5c(c4)OCO5)C(=O)[C@@H]3CC[C@@H]12`, the Potency entry in experiment [2] and in experiment [3] was “inactive” in each case.
Take `COC1=C[C@H](C(=O)NC2CCN(Cc3ccccc3)CC2)[C@H](C)[C@@H](c2ccccc2)CC1=O`: the Potency result in experiment [3] was “inactive”.
As for `COCCN1C(=O)NC(c2ccccc2)C(C(=O)OC)=C1C` (configuration not stated), the Potency result in experiment [2], in experiment [4], in experiment [5] and in experiment [3] was “inactive” in each case.
In the case of `CCCCc1nc2c(c3c1C[C@H](C)OC3)CN(S(=O)(=O)CCCC)CC2`, the Potency entry in experiment [2], in experiment [4], in experiment [5] and in experiment [3] was “inactive” throughout.
As for `C=C(C)CCN1C(=O)NC(c2cccc(C(F)(F)F)c2)C(C(=O)OC)=C1C` (configuration not stated), the Potency entry in experiment [2], in experiment [4] and in experiment [5] was “inactive” each time.
As to `CCOC(=O)OC[C@H]1O[C@H](C#Cc2ccc(C(C)(C)C)cc2)C=C[C@H]1OC(=O)OCC`, the Potency in experiment [2] was 1.69 µM (active); in experiment [4], 2.13 µM (active).
With `Oc1ccc2c(c1-c1c(O)c(Br)cc3c1CCCC3)CCCC2`, the Potency entry in experiment [2] and in experiment [3] was “inactive” throughout.
In the case of `C[C@@H]1C=CCCO[C@]12C(=O)N(Cc1ccccc1C(F)(F)F)c1cccc(Br)c12`, the Potency result in experiment [1] and in experiment [3] was “inactive” each time.
Take `COC(=O)C1=C(C)N(Cc2ccccc2)C(=NCc2ccccc2)NC1c1ccccc1` (configuration not stated): the Potency result in experiment [1], in experiment [5] and in experiment [3] was “inactive” in each case.
Turning to `COc1cccc([C@H]2Oc3ccc(OC)cc3C(=NO[C@H](C)c3cn([C@H](CO)Cc4ccccc4)nn3)[C@H]2O)c1`, the Potency result in experiment [2], in experiment [5] and in experiment [3] was “inactive” throughout.
Regarding `COC(=O)N1C(C=CC=Cc2ccc(OC)cc2)=Cc2ccccc2C1CC(C)=O` (configuration not stated), in experiment [4], the Potency is 1.51 µM (active). In experiment [3], the Potency result was “inactive”.
Regarding `Cc1cc2c(c(=O)n1-c1ccccc1)[C@H]1O[C@](c3ccsc3)(Cc3ccccc31)O2`, the Potency in experiment [4] was 1.51 µM (active).
Turning to `Cc1cccc(CCN2CCC(C(=O)c3ccc(NS(C)(=O)=O)cc3)CC2)n1`, the Potency result in experiment [6] and in experiment [7] was “inactive” in each case.
In the case of `COc1ccc([C@]23Cc4ccccc4[C@H](O2)C2=C(CCCC2=O)O3)cc1`, in experiment [3], the Potency entry is “inactive”.
As for `COC(=O)CC=C1c2ccccc2[C@@H](O)[C@@H]1C`, the Potency entry in experiment [3] was “inactive”.
As to `CCCC[C@]12Cc3c(ccc4ccccc34)[C@H](O1)c1c(cc(C)oc1=O)O2`, the Potency entry in experiment [2], in experiment [4], in experiment [5] and in experiment [3] was “inactive” throughout.
Regarding `COC(=O)C1=C[C@H]([C@@H](C)[C@H](OC)c2ccccc2Br)[C@H]2c3ccccc3O[C@@H]12`, the Potency result in experiment [5] and in experiment [3] was “inactive” throughout.
Take `COC(=O)C1=C(C)N(Cc2ccccc2)C(=NCC(C)C)NC1c1ccc(Br)cc1` (configuration not stated): in experiment [3], the Potency entry is “inactive”.
For `COCCN1C(=O)C2=C(C1=O)C1N(C)c3ccccc3[C@@]13C[C@@H](CO)N(S(=O)(=O)c1ccc(OC)cc1)C3=N2` (some centres not stated), the Potency result in experiment [2], in experiment [4], in experiment [5] and in experiment [3] was “inactive” each time.
In the case of `COC(=O)[C@H]1O[C@@H](c2c(OC)c(OC)c(C)c(OC)c2OC)[C@H](C)[C@@H](O)[C@@H]1C`, the Potency entry in experiment [2], in experiment [4], in experiment [5] and in experiment [3] was “inactive” each time.
For `COc1cccc([C@@H]2[C@H](C)C[C@H]3CC(=O)N4[C@H](CC(=O)N32)C[C@@H](C)[C@@H]4c2cccc(OC)c2)c1`, in experiment [4], the Potency is 1.51 µM (active). Further, in experiment [3], the Potency result was “inactive”.
Consider `COC(=O)C1=C(C)N(CC2CC2)C(=O)NC1CCc1ccccc1` (configuration not stated), for which the Potency entry in experiment [2] and in experiment [3] was “inactive” in each case.
